NADH enzymes: inhibitors of enzymes used to reach an NAD/NADH endpoint; hit rate 0.02% among 65,000; IC50, µM (top dose mostly 10 µM), without a hit: at the highest dose inhibition; coupled PK/LDH NADH assays, four targets; AID 774;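 active means single-dose screening hits from any of four coupled enzyme assays that gave an IC50 when retested across doses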;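 further: the DPM-DC format reads NADH fluorescence rather than 340 nm absorbance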
Autofluor 339: intrinsic fluorescence of library compounds, ex339/em460 – biochemical, MLSMR library, data from DPM-DC assay, artefact control, profiling panel. compound autofluorescence, ex339/em460 nm, NADH buffer; active compounds read high; 1 = no-compound wells, NADH background. fluorescence fold increase at 10 µM. hit rate 5.5% among 65,000;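 active means at 10 µM, mean starting fluorescence two-fold or more over control wells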;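 further: signal is the first read of a kinetic run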
A340 absorber: compounds absorbing at 340 nm; compound absorbance at 340 nm, fold over control; fold change at 10 µM; 65,000 tested, under 10 active;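 active means at 10 µM dose, initial 340 nm absorbance at least 2 fold that of control wells; inactive means change under 2 fold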;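 further: initial absorbance extrapolated from kinetic A340 decline of NADH oxidation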
DPM-DC inhibit: inhibitors of Streptococcus pneumoniae diphosphomevalonate decarboxylase | hit rate 0.49% among 65,000 | AID 556 | purified DPM-DC, PK/LDH coupled NADH fluorescence | calls only at 10 µM;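 active means the 320 compounds with the highest percent inhibition in the single-dose primary screen, excluding strongly autofluorescent ones, cut at about 32% in these data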;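 further: kinetic rate of NADH fluorescence loss reporting ADP formed by the decarboxylase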
MK inhibit: blocks S. pneumoniae mevalonate kinase. purified MK, PK/LDH-coupled NADH absorbance 340 nm. inhibition, % at 10 µM. hit rate 0.48% among 65,000. AID 555;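 active means ranked among the strongest by inhibition in the single 10 µM screen, a fixed top-ranked set picked for dose follow-up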
PMK inhibit: S. pneumoniae PMK inhibition; purified PMK, PK/LDH-coupled NADH absorbance 340 nm; inhibition, % at 10 µM; hit rate 0.49% among 65,000;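 active means top-ranked compounds by inhibition in the single 10 µM screen, taking a fixed number of the strongest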;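 further: 0% = full reaction with DMSO carrier and 100% = background rate without enzyme reaction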
An asterisk follows results filed as active; i = inactive; / = no result given; + = active, no number. Hits are enriched below; roughly 6.3% of the tested compounds scored in any of these assays.

SMILES	NADH enzymes	Autofluor 339	A340 absorber	DPM-DC inhibit	MK inhibit	PMK inhibit
N#CC(c1nc2ccccc2nc1N1CCCC1)S(=O)(=O)c1cccs1 (stereo not given)	11%	2.7*	1.1	i	9	9
CCS(=O)(=O)N1CCN(Cc2ccccc2OC)CC1	9%	1.1	1	i	2	18
O=C(c1ccco1)N1CCN(C(=O)c2cc3c(s2)-c2ccccc2OC3)CC1	6%	2.4*	1.1	/	10	0
CC(=O)Nc1ccc(-c2nc3c(C)cccc3[nH]2)cc1	10%	2.1*	1.1	i	4	8
COC(=O)c1ccccc1NC1OC(=O)c2ccccc21 (stereo not given)	12%	3*	1.1	i	0	8
CCOC(=O)c1cc(=O)n2[nH]c(-c3ccc(C)cc3)cc2n1	13%	3.9*	1	/	15	10
O=S(=O)(c1ccccc1)c1nc(-c2ccco2)oc1N1CCOCC1	4%	1.1	1	i	9	3
O=C(c1ccco1)N1CCN(c2nc3ccccc3c(=O)n2-c2ccccc2)CC1	3%	1.8	1.1	i	4	4
Cc1nc2oc3c(NCC4CCCO4)ncnc3c2c2c1COC(C)(C)C2 (stereo not given)	12%	2.1*	1	+	0	2
O=C(Nc1ccc(Nc2ccccc2)cc1)c1ccco1	10%	1.1	1.2	i	13	0
CCOC(=O)CSc1nc(C)c2cc(OC)ccc2n1	0%	3.7*	1.1	/	0	0
CCCCOCCCNS(=O)(=O)Cc1ccccc1	4%	1.1	1	i	4	9
CCN1CCC2(CC1)C(C#N)=C(N)Oc1c2sc2nc(C)cc(C)c12	4%	1.1	0.96	i	6	/
COC(=O)Cc1cc(=O)n(-c2nc3ccccc3[nH]2)[nH]1	1%	1.1	1.1	i	1	2
COC(=O)c1cc(OC)c(OC)cc1NC(=O)c1oc2ccccc2c1C	16%	2.5*	1.1	+	9	5
CCOc1ccc(-c2nnc(-c3ccncc3)o2)cc1	20%	2*	1	+	14	8
CC(=O)Nc1ccc2nc(-c3cccs3)[nH]c2c1	5%	2.3*	1.1	/	2	8
Cc1ccc(Nc2nc3nonc3[nH]c2=O)cc1	6%	1	1.1	i	12	4
Fc1ccc(-c2nn3c(C4COc5ccccc5O4)nnc3s2)cc1 (stereo not given)	5%	1.1	0.99	i	8	6
CCOc1ccc2[nH]c(=O)c(CN(Cc3ccco3)C(=O)c3cccc(F)c3)cc2c1	15%	2.9*	1	i	12	20
CCN1C(=O)CSc2ccc(C(=O)NCCCN3CCOCC3)cc21	6%	1.1	0.99	i	0	17
O=C(O)c1cnn2c(C(F)(F)F)cc(-c3ccco3)nc12	1%	1.2	1.1	i	4	0
CC(=O)N(Cc1cccnc1)Cc1cc2ccccc2[nH]c1=O	6%	1.4	1.1	i	4	13
Cc1ccc(C)c(C(=O)n2cnnc2N)c1	1%	1.1	1.1	i	4	0
COc1cccc(Cn2c(N)c(C#N)c3nc4ccccc4nc32)c1OC	6%	3.4*	1	/	4	8
SMILES	NADH enzymes	Autofluor 339	A340 absorber	DPM-DC inhibit	MK inhibit	PMK inhibit
Clc1ccccc1-c1nn2c(Cn3cnc4ccccc43)nnc2s1	5%	1.1	1	i	10	5
CCN1CCc2c(sc(N)c2C#N)C1	12%	1.6	1	i	10	7
CCOC(=O)C12CNC(=O)C(C(=O)OCC)(CNC1=O)C2	4%	1	1	i	1	10
COc1ccc(NC(=O)COc2ccccc2)c(OC)c1	2%	1	0.98	i	10	4
CCOc1ccc(S(=O)(=O)NCCCN2CCOCC2)c2ccccc12	14%	1.2	1	i	3	40*
Cc1nc2nc(-c3cccnc3)[nH]n2c(=O)c1Cc1ccccc1	4%	1.1	1.1	i	6	7
Nc1c(C(=O)NCCN2CCOCC2)c2nc3ccccc3nc2n1-c1ccccc1	8%	3.9*	1	/	10	5
O=C(Cn1cc(C(F)(F)F)ccc1=O)N1CCN(S(=O)(=O)c2ccccc2)CC1	9%	1.1	0.99	i	0	27*
CCCCc1cc(=O)oc2c(CN(C)C)c(O)ccc12	9%	3.6*	1.1	/	10	8
CCOc1cc(-c2nnc(-c3ccco3)o2)cc(OCC)c1OCC	9%	2*	1	i	4	2
Cc1cc(NCCN2CCCCC2)n2c(nc3ccccc32)c1C#N	2%	2.7*	0.99	/	4	0
CC(=O)NC(CCS(C)(=O)=O)C(=O)Nc1c(C)cccc1C (stereo not given)	16%	1.3	1	i	47*	1
CCOC(=O)C(CC)Sc1nc2c(cnn2-c2ccccc2)c(=O)[nH]1 (stereo not given)	7%	1.2	1	i	13	6
CCOC(=O)c1ccccc1NCN1C(=O)CSC1=O	17%	2.2*	1.1	/	4	29*
CC1(C)Cc2c(C#N)c(SCCC#N)nc(N3CCOCC3)c2CS1	1%	1	1	i	0	4
COc1cc(OC)c(C2CC(=O)N3CN(c4ccc(C)cc4)CSC3=C2C#N)cc1OC (stereo not given)	18%	1.1	1.1	i	41*	14
O=C(c1cccc(F)c1)N1CCN(Cc2ccco2)CC1	16%	1.1	1.1	i	44*	3
COCCCNC(=O)c1c(N)n(/N=C/c2cccnc2)c2nc3ccccc3nc12	9%	2.3*	1.1	/	6	11
Oc1ccc(Br)cc1/C=N/n1cnc2ccccc21	3%	1.2	1.1	i	2	6
Cc1cccc(C(=O)NC2CCN(CC(=O)N3CCOCC3)CC2)c1	4%	1.1	0.99	i	3	10
COc1ccc(-c2cc(C(F)(F)F)nc(SCCC(=O)Nc3cc(C)on3)n2)cc1	21%	1.8	1	+	13	8
Cc1ccc(OCC(=O)N2CCC(N3CCCCCC3)CC2)cc1	15%	1.1	1	i	41*	0
CC1(C)CC(=O)c2cc(OCC(=O)O)ccc2O1	7%	4.8*	1	/	0	14
Cc1nc(-c2ccccc2)cc(=O)[nH]1	5%	1.1	1	i	4	10

Source: PubChem (SRMLSC)
